STAT3 blocker – inhibitors of IL-6 induced STAT3 signaling; hit rate 0.89% among 190,000; U3A cells, IL-6 STAT3-luciferase reporter, luminescence; host cell line lacks STAT1; AID 862; inhibition, % at 5.5 µM;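 active = inhibition above the mean inhibition across all screened compounds plus 3 SD, cut at about 44% in these data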;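 note: 0% = DMSO only wells and 100% = 100 µM nifuroxazide control wells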
STAT1 inh – inhibitors of IFN-gamma induced STAT1 signaling | NIH 3T3 STAT1-luciferase reporter, luminescence | inhibition, % at 5.5 µM | hit rate 0.35% among 200,000;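 active = inhibition above a set limit, the mean inhibition across all tested compounds plus 3 SD, cut at about 34% in these data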;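 note: 0% = IFN-gamma with DMSO and 100% = IFN-gamma with 300 µM nifuroxazide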
Platelet DG rel – platelet dense granule release activity; human platelet-rich plasma, SFLLRN dense granule ATP release, luminescence; inhibition, %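 (compounds screened at 7.5 µM in platelet-rich plasma)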; hit rate 0.22% among 300,000;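 active = mean replicate score, as percent of positive control, at or above 50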
PPC-1+TRAIL kill – compounds killing PPC-1 cancer cells with TRAIL present (potentiator screen, no TRAIL-free arm); hit rate 0.41% among 220,000; cell killing (% activity), % at 4 µM or 5 µM; PPC-1 cells + TRAIL, ATPLite viability luminescence;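 active = cell killing above 50% in the first pass at 4 µM, then a duplicate retest at 5 µM averaging 50% or more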;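 note: plate controls were cells with TRAIL plus DMSO for no effect and medium-only wells lacking cells for full effect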
C8 TRAIL sens – sensitizes caspase-8 expressing cells to TRAIL; inhibition (viability loss, TRAIL sensitization), % at 10 µM; hit rate 1% among 360,000; NB7+C8 cells + TRAIL, ATPlite viability luminescence; AID 624354;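 active = compounds causing at least 50% loss of cell viability in the single-dose screen, relative to plate controls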
* = called active by the depositor; x = no result shown. Only some compounds are listed: those with a hit (about 1.6% of all), similar ones and a draw of the others.

SMILES | STAT3 blocker | STAT1 inh | Platelet DG rel | PPC-1+TRAIL kill | C8 TRAIL sens
CN(c1ccc(F)cc1)S(=O)(=O)c1ccc2[nH]cc(C(=O)O)c(=O)c2c1 | 10.3 | 0.1 | x | 61.9* | -19.6
CC(C)(C)c1ccc(-c2nc3[nH]c(=O)cc(NC(=O)c4ccco4)n3n2)cc1 | x | x | 10.6 | x | 62.4*
CC(C)CCn1cnc2c([nH]c3cccc(Cl)c32)c1=O | 9.4 | 0.1 | -21.7 | 11.8 | 51.8*
NC1=CC(=O)C(=O)c2ccccc21 | x | x | x | x | 91.6*
CN(C)Cc1nc2ccccc2c(=O)n1CC(=O)Nc1cccc(S(=O)(=O)N2CCOCC2)c1 | 6.4 | 5.5 | -2.3 | 19.7 | 18.2
C/C(=N\OC(=O)c1ccc(Cl)cc1)c1nccs1 | 4.3 | -2.9 | 23.2 | -9.0 | -12.3
C=CCONC(=O)c1cc(OCC(F)(F)F)ccc1OCC(F)(F)F | 1.7 | -6.3 | -8.1 | 15.2 | 13.4
CCc1c(C)c(C#N)c2nc3ccccc3n2c1-n1nc(C)cc1C | -2.3 | 8.3 | -2.3 | 15.1 | -4.1
COc1ccccc1N=c1oc2cc(O)ccc2cc1C(N)=O | 32.7 | -7.4 | 57.0* | 23.8 | 11.8
Cn1cc(-c2coc3c(C(=O)NCc4cccs4)cccc23)cn1 | x | x | x | x | -5.7
COc1c(C)cc(C(O)c2ncc(-c3ccccc3F)[nH]2)cc1C (centres undefined) | x | x | x | x | -20.8
O=c1c2c(nc3cc(-c4ccc(Cl)cc4)[nH]n13)CCS2 | -6.2 | -7.9 | 5.5 | 41.0 | 50.8*
O=C1CCNc2cc3ccccc3cc21 | -40.0 | -0.6 | -11.8 | 52.4* | 11.7
O=C(Nc1ccc2c(c1)OCCO2)c1ccc(Br)s1 | 39.3 | -93.9 | 4.8 | 60.5* | 74.0*
CCCCOc1ccccc1C1C(C(=O)OC)=CN(CC)C=C1C(=O)OC | 14.5 | 6.9 | 51.1* | 24.0 | 14.9
Cc1nnc(NC(=O)c2cc3ccccc3o2)s1 | x | x | 0.2 | x | 42.3
CCC(C)NC(=S)Nc1ccccc1 (centres undefined) | x | x | 4.8 | 16.7 | -11.4
CCCCCCCCN1C(=O)[C@H](CC(=O)NCc2cccs2)C[C@@]2(C(=O)OC)CC(C)(C)CC=C12 | x | x | x | x | 3.5
Cc1ccc(C)c2[nH]c(=O)c(C(c3nnnn3C(C)(C)C)N3CC=C(c4ccc(F)cc4)CC3)cc12 (centres undefined) | -10.2 | 34.7* | x | -1.8 | -1.7
Cc1ccc(CSc2sc(C(=O)c3ccccc3)c(N)c2C#N)cc1 | -3.4 | -1.3 | 2.9 | -0.6 | -5.1
COC(=O)C1=CN(c2cccc(OCc3ccccc3)c2)C(N)=C(C#N)C1c1cccc(F)c1 (centres undefined) | x | x | x | x | 6.6
CCOc1ccc(N(C(=O)C2CCCO2)C2C=CS(=O)(=O)C2)cc1 (centres undefined) | 0.7 | 1.4 | 6.4 | 28.7 | -5.9
COc1ccc(NC(=O)COC(=O)CNC(=O)C2CCCCC2)cc1OC | x | x | x | x | 2.9
CC1=CN2C(=N)/C(=C/c3ccc(C)o3)C(=O)N=C2S1 | 5.9 | -111.0 | -7.8 | 25.9 | 53.5*
CCOc1ccc(-n2nnnc2-c2nc3ccccc3s2)cc1 | 3.9 | -44.7 | -0.1 | 19.4 | 63.2*
SMILES | STAT3 blocker | STAT1 inh | Platelet DG rel | PPC-1+TRAIL kill | C8 TRAIL sens
N/C(=N\OC(=O)c1ccccc1Cl)c1ccccc1 | 1.3 | -0.4 | 40.3 | 32.8 | 65.5*
CCc1sc(C(=O)Nc2ccc3c(c2)OCCO3)cc1Br | x | x | -4.5 | x | 50.2*
S=C(Nc1ccccc1)Nc1ccc(OCc2ccc(Cl)cc2Cl)cc1 | 64.1* | 58.7* | 2.8 | 0.2 | -14.0
Cc1nn(Cc2c(Cl)cccc2Cl)c(C)c1NC(=O)c1cn(-c2ccccc2)nc1-c1ccccc1 | 3.4 | 9.1 | 9.6 | 29.8 | 75.9*
Cc1cc(C)nc(Nc2nc3ccccc3s2)n1 | -61.1 | -35.8 | 6.6 | 3.5 | 6.1
Cc1ccc(S(=O)(=O)N2CCOCC2)cc1C(=O)OCC(=O)c1c(N)n(C)c(=O)n(C)c1=O | x | x | x | x | -1.9
O=C(CCl)N(O)c1ccc(C=Cc2ccccc2)cc1 | x | x | x | x | 51.1*
Cc1ccc(C(=O)Nc2ncc(C)s2)s1 | x | x | -8.5 | x | 78.1*
CC(=O)Cn1c(CN2CCCC2)nc2ccccc2c1=O | 1.6 | -2.3 | -3.7 | -24.5 | -14.3
COc1ccc(C(=O)Nc2ccc3[nH]ncc3c2)cc1 | x | x | 13.5 | x | 75.3*
Cc1ccc(-n2[nH]c(C)c(/C=N/NC(=O)c3ccc(O)cc3O)c2=O)cc1 | x | x | 28.1 | x | 72.6*
CCOc1ccccc1NC(=O)Nc1ccc2c(c1)OCO2 | x | x | 4.2 | x | -7.4
CCOC(=O)Cc1nnc(-c2ccccc2)o1 | -0.5 | -7.8 | -8.3 | 3.1 | -9.2
O=C(Nc1nnc(C(F)(F)F)s1)c1ccc(Br)s1 | 46.4* | 41.5* | 3.4 | 9.3 | 17.1
O=C(Nc1cccc(C(F)(F)F)c1)c1csc([C@@H]2O[C@H](CO)[C@H](O)[C@H](O)[C@H]2O)n1 | x | x | x | x | -1.5
CC1(C(=O)Nc2cccc(OC(F)(F)F)c2)Cc2c(-c3ccc(C(N)=O)cc3)ccnc2O1 (centres undefined) | x | x | x | x | 11.0
COc1cc(NC(=O)COC(=O)Cc2ccsc2)cc(OC)c1 | x | x | x | x | -5.7
Cc1oc(-c2cccc(Cl)c2)nc1CN1CCC(C(=O)NCCCN2CCCC2=O)CC1 | 12.8 | 1.0 | 1.9 | -6.5 | 4.0
O=C(O)c1ccc(-c2nc(-c3ccc(Cl)cc3Cl)cs2)cc1 | -20.1 | -41.6 | -1.5 | 22.6 | -4.0
Cc1ccc(NC(=O)Cn2cc(C(=O)C3CC3)c3ccccc32)c(C)c1 | x | x | 9.7 | x | -3.6
CCC(CC)C(=O)Oc1c(C(=O)N(C)C)cccc1-c1ccccc1 | x | x | x | x | -7.5
COc1ccc(C(=O)Nc2ccc3[nH]ccc3c2)cc1 | x | x | 57.8* | x | 92.5*
O=C(N/N=C/c1ccc(F)cc1)c1cc(-c2ccco2)nc2ccccc12 | -3.6 | 7.8 | 2.8 | 6.2 | 50.4*
Cc1ccc(S(=O)(=O)Cc2cc(F)c([N+](=O)[O-])cc2[N+](=O)[O-])cc1 | x | x | -6.0 | x | 64.8*
Cc1ccc(OCCN2CCC2(C)C(=O)Nc2ccc3c(c2)OCCO3)cc1 (centres undefined) | x | x | x | x | 1.0
SMILES | STAT3 blocker | STAT1 inh | Platelet DG rel | PPC-1+TRAIL kill | C8 TRAIL sens
CS(=O)(=O)c1ccc2nc(NC(=O)c3ccc(=O)[nH]c3)sc2c1 | x | x | 4.3 | 32.3 | 31.6
Nc1ccc(-c2nc3ccc(N)cc3[nH]2)cc1 | -10.8 | -32.4 | 3.2 | 8.3 | 7.6
CCOc1ccc(N=c2scc(-c3ccccc3)n2CCO)cc1 | 16.7 | -13.0 | 3.4 | -4.3 | -8.2
Cn1c(N)c(C(=O)COC(=O)c2cc(S(=O)(=O)N3CCOCC3)ccc2F)c(=O)n(C)c1=O | x | x | x | x | 63.8*
COCCN(Cc1ccc(OC)cc1)c1c(C)nc2ccc(C(=O)Nc3ccc(NC(C)=O)cc3)cn12 | x | x | x | x | 3.7
CCOc1ccc(/C=N/NC(=O)c2ccoc2C)cc1OC | x | x | 49.8* | x | -1.8
COc1ccc2c(c1)CC/C(=C\Nc1ccc3c(c1)OCO3)C2=O | 29.4 | -32.2 | 1.5 | 12.9 | 51.9*
COc1ccccc1C/C(N)=N/OC(=O)c1ccc(C)c([N+](=O)[O-])c1 | -26.0 | 8.1 | -0.7 | 3.2 | 55.2*
COc1ccc(NC(=O)NC(=O)c2ccccc2)cc1 | x | x | 19.8 | x | 1.4
C/C(=N\NC(=O)c1csc(C)c1C)c1ccco1 | 25.9 | -18.6 | 22.2 | 41.1 | 54.9*

High-throughput results: PubChem BioAssay, several laboratories
